# In PubChem BioAssay AID1946 (Johns Hopkins Ion Channel Center, 2009):
# Screen size: about 2,400 compounds; about 180 (7.5%) were called active. The sample as a whole holds a higher share of actives than the screen did. Unmarked numbers belong to inactive results.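 The calls were made as follows: active = readout below zero, meaning a drop past 3 SD under the dofetilide-free negative control mean; inactive = the rest.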
# Target: Potassium voltage-gated channel subfamily KQT member 2 (Rattus norvegicus) (UniProt O88943)
# Sequence (O88943 whole entry, looked up): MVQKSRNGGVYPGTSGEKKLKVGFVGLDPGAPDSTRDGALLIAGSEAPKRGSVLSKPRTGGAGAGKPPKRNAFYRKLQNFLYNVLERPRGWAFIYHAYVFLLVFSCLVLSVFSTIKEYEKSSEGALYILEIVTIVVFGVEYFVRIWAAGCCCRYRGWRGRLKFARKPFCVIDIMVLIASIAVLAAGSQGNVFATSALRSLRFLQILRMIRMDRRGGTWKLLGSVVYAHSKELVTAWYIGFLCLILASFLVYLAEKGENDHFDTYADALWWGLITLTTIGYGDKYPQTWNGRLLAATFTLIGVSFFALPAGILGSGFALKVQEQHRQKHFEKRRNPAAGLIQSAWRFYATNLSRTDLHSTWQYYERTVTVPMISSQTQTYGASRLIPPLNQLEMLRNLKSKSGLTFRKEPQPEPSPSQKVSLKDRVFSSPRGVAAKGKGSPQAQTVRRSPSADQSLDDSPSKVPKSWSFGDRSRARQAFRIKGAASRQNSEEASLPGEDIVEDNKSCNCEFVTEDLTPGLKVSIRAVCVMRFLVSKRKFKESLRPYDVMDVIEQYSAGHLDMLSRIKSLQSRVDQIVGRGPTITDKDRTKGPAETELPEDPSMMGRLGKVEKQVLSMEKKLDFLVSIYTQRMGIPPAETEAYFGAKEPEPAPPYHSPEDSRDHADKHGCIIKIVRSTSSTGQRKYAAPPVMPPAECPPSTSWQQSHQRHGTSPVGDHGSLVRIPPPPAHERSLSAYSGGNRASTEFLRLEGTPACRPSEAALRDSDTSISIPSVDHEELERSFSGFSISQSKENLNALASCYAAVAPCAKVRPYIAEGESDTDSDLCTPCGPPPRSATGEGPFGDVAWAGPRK
# Assay: KCNQ2 blockade in CHO cells – cell-based, FluxOR thallium flux, counter-screen for hERG block protector project, confirmation (AID 1946)
# Conditions: FluxOR thallium flux fluorescence, at 10 µM, active compounds read low, zero marks the 3-SD hit cutoff
row,Compound,activity change vs negative control
1,COc1cc2c(cc1OC)C(C)N(C(=S)NC(=O)c1ccccc1)CC2 (configuration not stated),18.6%
2,CCOc1ccc(NC(=S)NS(=O)(=O)c2cc(Br)ccc2OCC)cc1,50.4%
3,COc1cccc(NC(=O)c2nn(-c3ccc(OC)cc3OC)c(=O)c3ccccc23)c1,15.7%
4,CCOC(=O)C(=CNc1ccc(N2CCOCC2)cc1)C(=O)OCC,29.7%
5,O=C(NC(=S)N1CCCC1)c1ccc(Cl)cc1,26.1%
6,CCc1ccc(S(=O)(=O)NC(=S)NC2CCCCC2)cc1,83.7%
7,O=C(COc1ccc2c3c(c(=O)oc2c1)CCC3)N[C@@H](Cc1ccccc1)C(=O)O,31.1%
8,Cc1ccc(NS(=O)(=O)c2cn(C)c(=O)n(C)c2=O)c(C)c1,14.1%
9,CSc1ccccc1-n1nnnc1SCC(=O)Nc1cc(C)ccc1C,2.3%
10,C=CCn1c(SCC(N)=O)nc2scc(-c3ccc(C)o3)c2c1=O,33%
11,S=c1nc(C2CC2)[nH]c2ccccc12,58.2%
12,CC1CCN(C(=S)NC(=O)c2ccc(C(C)(C)C)cc2)CC1,38.5%
13,Cc1ccc(/C=N/Nc2ccc(C(=O)O)cc2)o1,5.5%
14,COc1ccccc1C(=O)NNC(=O)C(=O)NC1CCCCC1,71.2%
15,CC(C)(C)c1cc(C(=O)NNC(=O)c2ccc(Cl)cc2)no1,53.5%
16,Cc1ccc(C(=O)Sc2cccccc2=O)cc1,102%
17,CCCN(CCC)C(=S)NC(=O)c1ccc(-c2ccccc2)cc1,106%
18,CCOC(=O)C(C)Sc1nc2c(c(-c3cccs3)c1C#N)CCC2 (configuration not stated),6.3%
19,Nc1nonc1-n1nnc(C(=O)N/N=C/c2cccc(Cl)c2Cl)c1CN1CCCC1,5.3%
20,CCOc1ccc(/C=C2\CCc3ccccc3C2=O)cc1,10.2%
21,Cc1ccc(C(=O)O)cc1-c1ccc(/C=C2\SC(=O)N(CC(=O)Nc3ccccc3)C2=O)o1,1.7%
22,O=C(CSc1nnc(NC(=O)c2ccc(S(=O)(=O)N3CCOCC3)cc2)s1)Nc1ccccc1C(F)(F)F,15.7%
23,Nn1c(SCC(=O)Nc2ccc(F)cc2)nnc1C1CCCCC1,-0.5% (active)
24,Cc1cccc(C(=O)NC(=S)NNC(=O)c2ccc(Cl)cc2)c1,-7.1% (active)
25,O=C(NC(=S)Nc1cccnc1)c1cc2ccccc2o1,31.9%
26,CN(C)S(=O)(=O)c1cccc(C(=O)Nc2cccnc2)c1,8%

row,Compound,activity change vs negative control
1,C=CCn1c(O)c(N=NC(=S)Nc2ccc(OC)c(Cl)c2)c2ccccc21,18.3%
2,CCc1nc(C)ccc1OCC(=O)N1CCc2c([nH]c3ccccc23)C1c1ccccn1 (configuration not stated),-3.7% (active)
3,COC(=O)Oc1ccc(/C=C/C(=O)OC(C)C)cc1OC(=O)OC,24.5%
4,Cc1ccc(C(=O)NNc2cc(N3CCCC3)nc(N3CCCC3)n2)cc1,39.7%
5,COC(=O)c1ccc(C2C(C#N)=C(N)Oc3cc(O)ccc32)cc1 (configuration not stated),12.7%
6,CCOC(=O)C1=C(c2ccccc2)NC(=O)NC1c1ccc(O)c(Cl)c1 (configuration not stated),23.1%
7,COc1ccccc1NC(=O)C1CCCN1C(=O)NCc1ccccc1 (configuration not stated),-1.2% (active)
8,CCc1ccc(C(C)NC(=O)c2ccc(F)cc2)cc1 (configuration not stated),43.4%
9,C/C(=N\NC(=O)c1cc2ccccc2cc1O)c1cc2ccccc2o1,112%
10,COc1ccc(-n2nc(C(=O)NCC(=O)NCc3ccc(F)cc3)c3ccccc3c2=O)cc1OC,12.7%
11,CCSc1nc(=S)cc(C)[nH]1,78.1%
12,CC1CCc2sc(-c3n[nH]c(=S)o3)cc2C1 (configuration not stated),35.3%
13,CCN(CC)c1ccc(NC(=S)NC(=O)c2ccco2)cc1,67.2%
14,CN1CCN(S(=O)(=O)c2cccc(S(=O)(=O)c3ccc(Cl)cc3)c2)CC1,13.6%
15,Cc1cccc(NC(=O)CN2C(=O)S/C(=C\c3cccn3-c3cccc(C(=O)O)c3)C2=O)c1,5.2%
16,CCOC(=O)C1=NN(C(=O)c2ccc(C)cc2)C(O)(c2ccc(Cl)cc2)C1 (configuration not stated),110%
17,CSC(=S)N/N=C(\C)c1ccccc1,64.1%
18,CC(=O)/C=C1/C(=O)Nc2ccccc21,-4.4% (active)
19,O=C(C1CCN(S(=O)(=O)c2cc(Cl)ccc2Cl)CC1)N1CCOCC1,1.9%
20,OC(CCN1CCOCC1)c1ccccc1 (configuration not stated),-2.1% (active)
21,CCOC(=O)c1n[nH]n2c1nc(=S)c1ccccc12,77.4%
22,COc1cc(NC(=O)CCCOc2ccc(Cl)cc2Cl)c(C(=O)O)cc1OC,4.3%
23,O=c1c2ccc(Cl)cc2[nH]c(=S)n1CCC1=CCCCC1,32.4%
24,CCOC(=O)N/N=C/C=C/c1ccccc1[N+](=O)[O-],28.8%
25,O=C(CSc1ncnc2c1cnn2-c1ccc(Cl)cc1)NCc1ccc2c(c1)OCO2,12%
26,CCc1nnc(NC(=O)CSc2nc(-c3ccccc3)cc(-c3ccc(OC)cc3)c2C#N)s1,5.3%

row,Compound,activity change vs negative control
1,CC1CN(C(=S)NC(=O)c2ccc(Cl)cc2)CC(C)O1 (configuration not stated),28.2%
2,C=CCn1c(O)c(N=NC(=S)Nc2ccc(OC)cc2)c2ccccc21,39.5%
3,O=c1c2ccccc2[nH]c(=S)n1CCc1ccccc1,33.3%
4,Cc1nc(SCC(=O)NCC2CCCO2)c2c3c(sc2n1)CCCC3 (configuration not stated),32.5%
5,Cc1ccc(C(=O)N/N=C(/CC(=O)c2cccs2)C(F)(F)F)cc1,28.2%
6,O=C(O)CSc1nc2ccccc2nc1Cc1ccccc1F,29.1%
7,Cc1csc(NC(=S)NC(=O)c2ccccc2)n1,36.6%
8,Cc1ccc(NC(=S)NC(=O)c2sc3ccccc3c2Cl)c(C(=O)O)c1,36.9%
9,O=C(N/N=C/c1ccc2cccc(OCc3ccccc3)c2n1)c1ccc(Br)cc1,12%
10,O=C(NC(=S)Nc1cc(C(F)(F)F)ccc1Cl)c1ccccc1,8.2%
11,O=C1NC(=S)S/C1=C\c1ccc2ccccc2c1,75.1%
12,COc1ccccc1NC(=O)C(=O)NNC(=O)COc1ccc2ccccc2c1,115%
13,CCOC(=O)Cn1cc(C=O)c2ccccc21,8.6%
14,COc1cc(/C=C2/C(=O)NN(c3ccc(Cl)c(Cl)c3)C2=O)cc([N+](=O)[O-])c1O,10.8%
15,Cc1cc(SCC(=O)c2cccc([N+](=O)[O-])c2)nc(=O)[nH]1,7.5%
16,CCOc1ccccc1C(=O)NC1CC2CCCC(C1)N2Cc1nnnn1Cc1ccco1 (configuration not stated),-2.8% (active)
17,O=C(Nc1nc2c(F)cc(F)cc2s1)C1COc2ccccc2O1 (configuration not stated),3.8%
18,c1ccc(-c2n[nH]c(-c3ccccn3)n2)cc1,20.5%
19,O=C(NC(=S)NNC(=O)[C@H]1C[C@@H]1c1ccccc1)c1cccc(F)c1,-9% (active)
20,CCOc1ccccc1NC(=S)NC(=O)c1ccco1,21.9%
21,CSc1nc(C)c2c(n1)N(c1ccc(C(C)C)cc1)CC2,-2.7% (active)
22,Cc1cc(Cl)ccc1OC(C)C(=O)NCCc1ccc2c(c1)OCCO2 (configuration not stated),-9.4% (active)
23,O=C(O)c1cc(NN=C2c3ccccc3-c3ccccc32)ccc1Cl,63.8%
24,CCOC(=O)C1CCCN(C(=S)NC(=O)/C=C/c2ccc(F)cc2)C1 (configuration not stated),1.2%
25,CCN1C(=O)/C(=C/c2ccc(C)s2)NC1=S,65.6%
26,O=C(NC(=S)Nc1ccccc1N1CCCC1)c1ccc([N+](=O)[O-])cc1,21.1%

row,Compound,activity change vs negative control
1,C=CCc1cccc(C2Nc3ccccc3C(=O)N2O)c1O (configuration not stated),19%
2,Cc1ccc(Cl)cc1NC(=O)COC(=O)c1ccccc1O,6.8%
3,CC1Cc2ccccc2N1C(=S)NC(=O)c1cccc(Br)c1 (configuration not stated),143%
4,C/C(=N\NC(=O)CSc1nc2ccccc2o1)c1ccc(O)cc1,-1.7% (active)
5,O=C(NCC1CCCO1)c1ccc2c(=O)n(Cc3ccco3)c(SCC(=O)N3CCCC3)nc2c1 (configuration not stated),32.7%
6,COc1ccccc1C1C(C(=O)c2ccc(C)o2)=C(O)C(=O)N1c1cc(C)on1 (configuration not stated),14.4%
7,Cc1ccc(/C(O)=C2\C(=O)C(=O)N(Cc3cccnc3)C2c2ccccc2[N+](=O)[O-])cc1 (configuration not stated),-1.5% (active)
8,CCOC(=O)C1=NN(C(=O)c2ccccc2)C(O)(c2ccc(C)cc2)C1 (configuration not stated),32%
9,O=C(Nc1ccc(Cl)c(-c2nc3ccccc3[nH]2)c1)c1cccnc1,-19.3% (active)
10,Cc1cccc(C(=O)NC(=S)N2CCc3ccccc3C2)c1,50.3%
11,Cc1cc(C)cc(OCc2nnc(SCC(=O)Nc3ccccc3)o2)c1,-2.3% (active)
12,CC1CCc2c(sc3[nH]c(=S)n(C)c(=O)c23)C1 (configuration not stated),100%
13,O=c1ccn(Cc2ccc(F)cc2)c2ccnc(C(F)(F)F)c12,-1.9% (active)
14,Cc1ccc(-c2csc(=S)[nH]2)cc1,106%
15,S=C(N/N=C/c1ccccc1Cl)Nc1cccc(Cl)c1Cl,30.4%
16,Cn1nc(C(F)(F)F)c(-c2ccc(Br)cc2)c1NC(=O)c1cccnc1,-6.8% (active)
17,O=C(NC(=S)Nc1cccc(C(F)(F)F)c1)c1csnn1,138%
18,S=C(Nc1ccc(Cl)cc1)c1nc2ccccc2s1,22%
19,C=CCN(c1ccc(C(=O)NC(C)C)cc1)S(C)(=O)=O,-2.3% (active)
20,O=C(NCc1cccnc1)c1ccc(NS(=O)(=O)c2ccc(F)cc2)cc1,17%
21,Cc1snnc1C(=O)NC(=S)Nc1ccccc1,53.9%
22,O=C(NCc1cccs1)C1CCC(CNS(=O)(=O)c2cccs2)CC1 (configuration not stated),-0.3% (active)
23,COc1ccc(C(=O)N2CCN(Cc3ccc4c(c3)OCO4)CC2)cc1[N+](=O)[O-],4.4%
24,O=C(O)C1C2CCC(O2)C1C(=O)Nc1ccc(F)c(Cl)c1 (configuration not stated),10.3%
